The source of these data is PubChem BioAssay (NCI).

Some test systems named below: HCT-15 colon; HT29 colon; SNB-75 CNS; SNB-19 CNS; U251 CNS; PC-3 prostate; SK-MEL-5 melanoma; UACC-62 melanoma; LOX IMVI melanoma; SK-MEL-28 melanoma; SK-MEL-2 melanoma; EKVX NSCLC; SN12C renal; UO-31 renal; TK-10 renal; ACHN renal; CAKI-1 renal; A498 renal; CCRF-CEM leukemia; MOLT-4 leukemia.
Common to all, as to assay: NCI-60 one-dose screen, 48 h (100 = growth as untreated, 0 = no growth, -100 = all killed)
Conditions in all cases: 10 µM unless noted

Compounds without any hit were thinned out: in the full panel of roughly 83,000, 20% have a hit.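 Method: cells in 96-well plates; compound added at one concentration; 48 h incubation; percent growth measured; values under 10 scored active.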 Values without a mark were called inactive. The source made the active and inactive calls.

For the molecule `COc1cc(/C=C/C(=O)c2cccc(-n3cc(-c4ccc(Cl)cc4)[nH]c3=O)c2)ccc1O`, the growth in the experiment on HCT-15 colon was 37.8%; with HT29 colon, 27%; in the experiment with SNB-75 CNS, 50.3%; with SNB-19 CNS, 94.9%; in the experiment with U251 CNS, 32.4%; with PC-3 prostate it was 34.2%. The growth is 68.1% in the experiment on SK-MEL-5 melanoma; 64.3% with UACC-62 melanoma; 13.1% with LOX IMVI melanoma; 58.6% in the experiment on SK-MEL-28 melanoma; 58.5% in the experiment on SK-MEL-2 melanoma; 68.7% with EKVX NSCLC. Besides, the growth in the experiment on SN12C renal is 46.4%; with UO-31 renal, 31.2%; in the experiment with TK-10 renal, 104%; with ACHN renal it was 60.4%; in the experiment on CAKI-1 renal, 37.2%; in the experiment on A498 renal it was 106%. The growth with CCRF-CEM leukemia is 19.5%; with MOLT-4 leukemia, 24.2%.
For `O=c1oc2c(cc1-c1ccccc1)c(=O)[nH]c1ccccc12`, the growth was 98.2% in the experiment on HCT-15 colon; 96.6% in the experiment with HT29 colon; 92.7% in the experiment with SNB-75 CNS; 97.4% in the experiment with SNB-19 CNS; 93.4% with U251 CNS; 96.3% in the experiment on PC-3 prostate. Moreover, the growth with SK-MEL-5 melanoma is 99.4%; in the experiment on UACC-62 melanoma, 95.5%; in the experiment on LOX IMVI melanoma, 95.8%; in the experiment with SK-MEL-28 melanoma it was 99.7%; in the experiment with SK-MEL-2 melanoma, 107%; in the experiment on EKVX NSCLC, 91.4%. Besides, the growth in the experiment with SN12C renal was 96.6%; with UO-31 renal it was 96.6%; in the experiment on TK-10 renal, 99.4%; with ACHN renal, 102%; with CAKI-1 renal, 97.5%; in the experiment with A498 renal it was 96.9%. In addition, the growth with CCRF-CEM leukemia was 101%; in the experiment with MOLT-4 leukemia, 99.7%.
For `COC(=O)/C=C1/SC(=NCc2ccccc2)N(CCc2c[nH]c3ccccc23)C1=O`, the growth in the experiment with HCT-15 colon is 58.5%; with HT29 colon it was 68.1%; with SNB-75 CNS, 104%; in the experiment on SNB-19 CNS, 87.2%; with U251 CNS it was 78.5%; with PC-3 prostate it was 72.9%. In addition, the growth is 87.6% with SK-MEL-5 melanoma; 71.7% in the experiment on UACC-62 melanoma; 70.6% with LOX IMVI melanoma; 86.5% with SK-MEL-28 melanoma; 85.8% with SK-MEL-2 melanoma; 88.1% with EKVX NSCLC. Besides, the growth in the experiment on SN12C renal was 85.4%; with UO-31 renal it was 73%; with TK-10 renal, 129%; in the experiment on ACHN renal, 99.5%; with CAKI-1 renal it was 102%; with A498 renal, 88.1%. Besides, the growth is 30.3% in the experiment with CCRF-CEM leukemia and 3.29% (active) in the experiment on MOLT-4 leukemia.
For the molecule `O=C(CN1C(=O)S/C(=C\C(Cl)=C\c2ccccc2)C1=O)NC1CCS(=O)(=O)C1` (stereo not given), the growth in the experiment with HCT-15 colon was 15.7%; in the experiment with HT29 colon it was 53.5%; in the experiment on SNB-75 CNS it was 57.8%; in the experiment on SNB-19 CNS, 86.8%; in the experiment on U251 CNS, 81.6%; in the experiment on PC-3 prostate, 80.9%. For the same molecule, the growth was 84.5% with SK-MEL-5 melanoma; 72.1% in the experiment with UACC-62 melanoma; 14.2% in the experiment on LOX IMVI melanoma; 74.9% in the experiment on SK-MEL-28 melanoma; 85% in the experiment with SK-MEL-2 melanoma; 82.4% with EKVX NSCLC. Further, the growth was 79.7% with SN12C renal; 65.6% in the experiment with UO-31 renal; 64% in the experiment with TK-10 renal; 46.8% with ACHN renal; 78.1% with CAKI-1 renal; 99.7% with A498 renal. Besides, the growth with CCRF-CEM leukemia is 12.3%; in the experiment with MOLT-4 leukemia it was 40.7%.
As to `C/C(=C(\c1ccc(OCCN2CCCCCC2)cc1)c1ccc(OC(=O)c2ccccc2)cc1)c1ccc(Cl)cc1`, the growth in the experiment on HCT-15 colon was 7.21% (active); in the experiment on HT29 colon, 1.67% (active); in the experiment with SNB-75 CNS, 73.7%; in the experiment with SNB-19 CNS, 57.9%; with U251 CNS it was 29.8%; in the experiment with PC-3 prostate it was 33.8%. Further, the growth is 55.6% in the experiment on SK-MEL-5 melanoma; 28.4% with UACC-62 melanoma; -38.9% (active) in the experiment on LOX IMVI melanoma; 51.7% in the experiment with SK-MEL-28 melanoma; 63% with SK-MEL-2 melanoma; 68.6% in the experiment with EKVX NSCLC. Moreover, the growth in the experiment with SN12C renal is 47.1%; in the experiment with UO-31 renal it was 26.7%; with TK-10 renal it was 70.4%; in the experiment with ACHN renal it was 77.1%; with CAKI-1 renal it was 49.5%; in the experiment on A498 renal, 86.9%. Moreover, the growth in the experiment on CCRF-CEM leukemia was 16%; in the experiment on MOLT-4 leukemia, 8.86% (active).
On to `C=CCN=c1sc(-c2ccc3ccccc3c2)cn1NC(=O)c1cc2ccc1CCc1ccc(cc1)CC2`, for which the growth in the experiment on HCT-15 colon was 49.5%; in the experiment on HT29 colon, 30.1%; in the experiment with SNB-75 CNS, 53.3%; with SNB-19 CNS, 66.8%; in the experiment on U251 CNS, 53.9%; in the experiment with PC-3 prostate it was 37.8%. Moreover, the growth in the experiment on SK-MEL-5 melanoma was -10.1% (active); in the experiment with UACC-62 melanoma, 52.7%; in the experiment on LOX IMVI melanoma, 59.9%; in the experiment with SK-MEL-28 melanoma, 72.2%; with SK-MEL-2 melanoma, 85.6%; with EKVX NSCLC, 58.2%. Further, the growth with SN12C renal is 74.3%; with UO-31 renal, 42.3%; in the experiment on TK-10 renal, 79.7%; with ACHN renal, 72.3%; with CAKI-1 renal, 60.9%; with A498 renal, 62.7%. The growth with CCRF-CEM leukemia is 41.2%; in the experiment on MOLT-4 leukemia, 45.3%.
With `Cc1ccc(S(=O)(=O)OCC#CCOS(=O)(=O)c2ccc(C)cc2)cc1`, the growth was 72.3% in the experiment on HCT-15 colon; 50.3% in the experiment on HT29 colon; 5% (active) with SNB-75 CNS; 70.1% in the experiment on SNB-19 CNS; 22.6% in the experiment with U251 CNS; 70.4% in the experiment on PC-3 prostate. Moreover, the growth in the experiment on SK-MEL-5 melanoma was 59.4%; in the experiment on UACC-62 melanoma, 42.4%; in the experiment on LOX IMVI melanoma it was -35.8% (active); with SK-MEL-28 melanoma, 74.9%; in the experiment on SK-MEL-2 melanoma it was 66.4%; in the experiment with EKVX NSCLC, 60.9%. In addition, the growth in the experiment with SN12C renal was 64.1%; with UO-31 renal it was -87.1% (active); with TK-10 renal, 101%; in the experiment with ACHN renal, 49.5%; in the experiment with CAKI-1 renal it was -82.9% (active); in the experiment with A498 renal it was 85.9%. Also, the growth with CCRF-CEM leukemia was 7.43% (active); with MOLT-4 leukemia, 46.3%.
For `COc1ccc(N/N=C/c2cn(-c3ccc(C(=O)O)cc3)nc2-c2cc3ccccc3oc2=O)cc1`, the growth with HCT-15 colon is 30%; in the experiment with HT29 colon it was 63.1%; in the experiment with SNB-75 CNS, 82.1%; with SNB-19 CNS, 75.9%; in the experiment on U251 CNS, 107%; in the experiment on PC-3 prostate, 63.5%. Also, the growth in the experiment on SK-MEL-5 melanoma is 39.5%; in the experiment with UACC-62 melanoma, 22.6%; in the experiment on LOX IMVI melanoma, 25.7%; in the experiment on SK-MEL-28 melanoma, 69.5%; in the experiment on SK-MEL-2 melanoma, 60.3%; with EKVX NSCLC, 46.6%. The growth with SN12C renal is 89.2%; with UO-31 renal it was 22.8%; in the experiment on TK-10 renal, 97.1%; in the experiment with ACHN renal, 28.6%; with CAKI-1 renal, 60.8%; in the experiment on A498 renal, 125%. In addition, the growth with CCRF-CEM leukemia was 32.9%; in the experiment on MOLT-4 leukemia it was 34.6%.
